In PubChem BioAssay:
Activity calls are given as the source filed them. Unless noted, how the calls were made is not given here.

Tests used:
[1] = HepG2 liver cancer cell viability effects, profiling panel, resazurin fluorescence, 24 h, PK04 Diversity Set (AID 1172); details: higher = more signal; further: test concentration not given here
[2] = basal S. cerevisiae growth modulation, no modifier, primary screen, OD600, strain BY4716, 24 h, basal condition (AID 1173); details: OD600, 24 h, higher = more signal, called active from +8 up or from −8 down
[3] = MM1S myeloma cell viability, profiling panel, resazurin fluorescence, basal, 24 h, PK04 Diversity Set (AID 1174); details: higher = more signal, called active from +8 up or from −8 down;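 further: MM1S multiple myeloma cell line; test concentration not given here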
[4] = target: Dihydroorotate dehydrogenase (quinone), mitochondrial (Plasmodium falciparum (isolate 3D7)) (UniProt Q08210); assay: PfDHODH enzyme inhibitors, primary screen, biochemical, C-terminal His tag, absorbance 600 nm (AID 1175); details: DCIP absorbance 600 nm, higher = more signal, called active from +8 up or from −8 down;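 further: recombinant parasite enzyme with a five histidine tag at its C terminus; test concentration not given here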
Sequence of Dihydroorotate dehydrogenase (quinone), mitochondrial (Plasmodium falciparum (isolate 3D7)) (Q08210 whole entry, looked up): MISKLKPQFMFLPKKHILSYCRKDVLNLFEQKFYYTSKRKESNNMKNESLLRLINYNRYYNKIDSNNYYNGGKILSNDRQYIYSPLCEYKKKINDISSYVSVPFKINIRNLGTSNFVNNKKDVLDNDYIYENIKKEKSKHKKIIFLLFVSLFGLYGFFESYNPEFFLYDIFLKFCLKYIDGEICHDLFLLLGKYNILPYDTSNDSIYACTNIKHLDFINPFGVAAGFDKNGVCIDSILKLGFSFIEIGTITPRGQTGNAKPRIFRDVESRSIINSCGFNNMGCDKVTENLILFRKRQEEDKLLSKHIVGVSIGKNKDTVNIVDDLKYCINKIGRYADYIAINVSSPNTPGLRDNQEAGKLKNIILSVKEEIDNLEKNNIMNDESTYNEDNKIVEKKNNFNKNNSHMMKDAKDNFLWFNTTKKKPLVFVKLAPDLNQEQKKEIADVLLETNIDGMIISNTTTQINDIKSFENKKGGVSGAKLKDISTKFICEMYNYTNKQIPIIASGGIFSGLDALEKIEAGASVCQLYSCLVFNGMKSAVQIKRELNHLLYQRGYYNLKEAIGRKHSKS

[5] = P. aeruginosa biofilm formation inhibitors, primary screen, strain PAO1, LB-PBS medium, absorbance 600 nm (AID 1176); further: test concentration not given here; details: P. aeruginosa PAO1 growth/biofilm, A600, 12 h; higher = more signal
[6] = S. cerevisiae RM11-1a growth modifiers, primary screen, strain RM11-1a, OD600, basal, 24 h (AID 1177); details: OD600, 24 h, higher = more signal, called active from +8 up or from −8 down;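 further: cultures grown under basal conditions with no added stressor; test concentration not given here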
[7] = E. coli acrAB mutant growth effects, primary screen, E. coli filamentation inducers, strain DRC39, OD650, 24 h (AID 1178); details: higher = more signal, called active from +8 up or from −8 down;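 further: growth measured as culture turbidity by optical density at 650 nm; test concentration not given here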
[8] = E. coli acrAB mutant growth effects, primary screen, E. coli filamentation inducers, strain DRC39, OD650, 48 h (AID 1179);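 further: screen aims at cell division blockers that make cells filament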; details: E. coli DRC39 delta-acrAB growth, higher = more signal, called active from +8 up or from −8 down
[9] = RPMI8226 myeloma cell viability, profiling panel, resazurin fluorescence, basal, 24 h, PK04 Diversity Set (AID 1180); details: higher = more signal;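 further: RPMI8826 multiple myeloma cell line at 5000 cells per well; test concentration not given here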
[10] = target: E3 ubiquitin-protein ligase XIAP (Homo sapiens) (UniProt P98170); assay: XIAP binders, primary screen, biophysical, small-molecule microarray, fluorescence 635 nm (AID 1181); details: small-molecule microarray binding, higher = more signal;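 further: score merges 667 nm emission and signal to noise over triplicate slides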
Sequence of E3 ubiquitin-protein ligase XIAP (Homo sapiens) (P98170 whole entry, looked up): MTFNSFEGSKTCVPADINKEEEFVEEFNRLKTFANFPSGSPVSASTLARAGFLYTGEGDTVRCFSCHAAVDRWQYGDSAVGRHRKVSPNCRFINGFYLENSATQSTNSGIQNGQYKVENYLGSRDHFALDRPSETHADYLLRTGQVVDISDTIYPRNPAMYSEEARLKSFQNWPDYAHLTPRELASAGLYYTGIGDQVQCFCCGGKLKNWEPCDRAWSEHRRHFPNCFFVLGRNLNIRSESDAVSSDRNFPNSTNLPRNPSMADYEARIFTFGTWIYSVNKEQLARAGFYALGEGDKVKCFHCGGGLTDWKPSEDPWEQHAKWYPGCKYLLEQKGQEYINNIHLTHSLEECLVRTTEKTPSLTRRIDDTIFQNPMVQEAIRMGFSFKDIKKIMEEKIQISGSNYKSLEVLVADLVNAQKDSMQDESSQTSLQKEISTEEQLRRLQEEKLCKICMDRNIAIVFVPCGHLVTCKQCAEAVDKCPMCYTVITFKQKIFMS

Row | Compound | z-score [1] | z-score [2] | z-score [3] | composite z-score [4] | z-score [5] | z-score [6] | z-score [7] | z-score [8] | z-score [9] | composite z-score [10]
1 | CCOC(=O)CCN1C(=O)[C@H]2[C@H]3[C@H](O)[C@H](O)CC(=NOCC=C(C)CCC=C(C)C)[C@H]3CC[C@H]2C1=O | -0.51 | 0.398 (inactive) | -0.524 (inactive) | -0.0222 (inactive) | 0.128 (inactive) | 0.0725 (inactive) | 0.614 (inactive) | 0.846 (inactive) | -0.764 | 0.0223
2 | O=C1[C@H]2[C@H]3[C@H](O)[C@H](O)CC(=NOCc4ccccc4)[C@@H]3CC[C@H]2C(=O)N1c1cccc(Oc2ccccc2)c1 | 0.363 | 0.204 (inactive) | -0.857 (inactive) | -0.0818 (inactive) | 0.741 (inactive) | 0.056 (inactive) | 0.796 (inactive) | 1.4 (inactive) | 0.173 | -0.15
3 | CSCC[C@@H]1NC(=O)CC=C[C@@H](C)COC(=O)[C@H](C)COC1=O | 0.376 | -1.59 (inactive) | 0.745 (inactive) | -0.766 (inactive) | 0.483 (inactive) | -2.43 (inactive) | 1.17 (inactive) | -0.216 (inactive) | -0.135 | 0.418
4 | CC(C)CON=C1C[C@@H](O)[C@@H](O)[C@@H]2[C@@H]3C(=O)N(C(C)(C)C)C(=O)[C@@H]3CC[C@@H]12 | -0.685 | -0.322 (inactive) | 0.4 (inactive) | -1.88 (inactive) | 0.295 (inactive) | -0.492 (inactive) | 0.796 (inactive) | -1.13 (inactive) | -0.463 | -0.277
5 | CCOC(=O)[C@H](Cc1ccccc1)NC(=O)CCC1CC(OC(=O)NCCc2ccc(F)cc2)CC2(CCCC(COC(=O)NCCOc3ccccc3)O2)O1 (stereo not given in full) | 0.121 | -0.245 (inactive) | -0.02 (inactive) | -0.189 (inactive) | 0.651 (inactive) | 0.408 (inactive) | 0.417 (inactive) | 0.343 (inactive) | 0.194 | -0.0166
6 | CC(C)[C@@H](OCc1ccccc1)[C@H](C)C=NO[C@@H](C)c1cn([C@H](CO)Cc2ccccc2)nn1 | -1.07 | -2.35 (inactive) | -0.883 (inactive) | -0.984 (inactive) | 0.241 (inactive) | -0.0022 (inactive) | 0.805 (inactive) | 0.633 (inactive) | -1.63 | 0.0374
7 | C[C@@H]1C=CCC(=O)OC[C@H](C)C(=O)N[C@@H](Cc2ccccc2)C(=O)OC1 | -0.42 | -1.13 (inactive) | 0.489 (inactive) | -2.99 (inactive) | -0.355 (inactive) | -0.868 (inactive) | 0.0826 (inactive) | -0.0419 (inactive) | 0.394 | -0.0669
8 | COC(=O)[C@@H]1CC[C@H](C)[C@@H](c2ccc(Br)cc2)N1C[C@@H](O)CN=[N+]=[N-] | -0.36 | -11.9 (active) | 0.506 (inactive) | -3.04 (inactive) | 0.733 (inactive) | -0.492 (inactive) | -1.47 (inactive) | -2.14 (inactive) | -0.0718 | -0.0118
9 | CO[C@H]1COC(=O)CCC[C@H](C)[C@@H](OC)COC(=O)CC=C[C@@H]1C | 0.367 | -0.721 (inactive) | -1.18 (inactive) | -1.58 (inactive) | -0.339 (inactive) | -1.02 (inactive) | 0.42 (inactive) | 0.0526 (inactive) | 1.07 | 0.0029
10 | Cc1ccc(S(=O)(=O)N[C@@H]2COC(=O)CC=C[C@@H](C)[C@H](NS(=O)(=O)c3ccc(C)cc3)COC(=O)[C@H](C)NC(=O)CC=C[C@H]2C)cc1 | -0.286 | -0.547 (inactive) | 0.341 (inactive) | 0.576 (inactive) | -0.143 (inactive) | -0.188 (inactive) | 0.983 (inactive) | 0.0462 (inactive) | -0.24 | -0.227
11 | CC(=O)OC[C@H]1O[C@H](CC=NO[C@@H](C)c2cn([C@H](CO)Cc3ccccc3)nn2)C=C[C@@H]1OC(C)=O | -0.462 | -0.305 (inactive) | 0.0157 (inactive) | -2.87 (inactive) | -0.88 (inactive) | -0.793 (inactive) | -0.645 (inactive) | -1.36 (inactive) | 0.205 | -0.434
12 | COC(=O)[C@H](Cc1ccccc1)NC(=O)[C@@H](C)CO | -0.427 | -0.462 (inactive) | -0.0481 (inactive) | -2.16 (inactive) | 0.733 (inactive) | 0.0469 (inactive) | -1.48 (inactive) | -0.84 (inactive) | -0.376 | 0.0154
13 | COc1ccc(O[C@H]2C=C[C@@H](c3ccccc3)O[C@@H]2CO)cc1 | 0.121 | -4.83 (inactive) | 0.222 (inactive) | -0.163 (inactive) | 0.438 (inactive) | 0.0505 (inactive) | 0.137 (inactive) | -0.447 (inactive) | -0.5 | -0.042
